# In PubChem BioAssay:
# For part of these data: Entries with a potency or affinity are not part of this list. Activity calls are given as the source filed them. Unless noted, no rule for the calls is given here.
# Tests used:
# [1] = antimalarial activity against Dd2 strain (AID 2302;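 active = growth inhibition above 50% at the single 2 µM test dose, taken to imply half-maximal potency below 2 µM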;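 also: 0% = DMSO untreated growth and 100% = chloroquine plus artemisinin killed control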); conditions: P. falciparum Dd2 in RBCs, LDH growth readout, 72 h; at 2 µM; stronger effect = higher value
# [2] = human hepatoma cell viability loss – ATP luminescence, cytotoxicity control for P. falciparum antimalarial project, primary screen (AID 2303;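 active = inhibition above 50%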;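 also: 0% = DMSO wells and 100% = digitonin-killed cells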); conditions: HepG2 viability, 24-48 h, at 10 µM, stronger effect = higher value
# [3] = target: L-lactate dehydrogenase (Plasmodium falciparum (isolate CDC / Honduras)) (UniProt Q27743); test: PfLDH activity inhibition – cell lysate, 3D7 strain, counter-screen for P. falciparum growth inhibition project (AID 2304);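 also: 0% = vehicle and 100% = reference inhibitor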; conditions: P. falciparum 3D7 crude extract, LDH APAD/NBT absorbance; at 2 µM; stronger effect = higher value
# Sequence of L-lactate dehydrogenase (Plasmodium falciparum (isolate CDC / Honduras)) (Q27743 whole entry, looked up): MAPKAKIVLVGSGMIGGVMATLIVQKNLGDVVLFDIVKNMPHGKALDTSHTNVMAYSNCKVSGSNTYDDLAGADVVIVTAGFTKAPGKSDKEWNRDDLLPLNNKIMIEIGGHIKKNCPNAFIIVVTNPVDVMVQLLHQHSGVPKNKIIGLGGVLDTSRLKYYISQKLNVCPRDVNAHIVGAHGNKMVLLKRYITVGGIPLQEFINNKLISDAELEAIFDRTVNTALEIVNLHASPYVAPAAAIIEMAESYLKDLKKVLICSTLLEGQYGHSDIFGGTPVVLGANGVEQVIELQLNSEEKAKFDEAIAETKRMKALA
# [4] = inhibition of 3D7 malaria parasite growth – strain 3D7 (AID 2306);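 also: 0% = DMSO wells and 100% = chloroquine plus artemisinin control wells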; conditions: P. falciparum 3D7 erythrocytic growth, LDH absorbance, 72 h; at 2 µM; stronger effect = higher value
# [5] = target: Plasmodium falciparum protein kinase 6 (PK6, PF3D7_1337100) (UniProt Q8IDW1); test: PfPK6 kinase inhibitors, biochemical, TCAMS library (AID 1159586); conditions: recombinant PfPK6, Kinase-Glo ATP depletion luminescence
# Sequence of Plasmodium falciparum protein kinase 6 (PK6, PF3D7_1337100) (Q8IDW1 1-305): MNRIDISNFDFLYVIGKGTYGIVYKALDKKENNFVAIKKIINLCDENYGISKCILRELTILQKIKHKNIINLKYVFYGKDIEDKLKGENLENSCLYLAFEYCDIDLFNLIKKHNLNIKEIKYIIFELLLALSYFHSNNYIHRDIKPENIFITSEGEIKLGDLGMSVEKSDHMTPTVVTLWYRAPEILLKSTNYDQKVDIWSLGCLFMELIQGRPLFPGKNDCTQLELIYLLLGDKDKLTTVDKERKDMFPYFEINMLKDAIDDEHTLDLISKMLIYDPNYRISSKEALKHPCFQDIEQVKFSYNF
# [6] = target: Protein kinase 7 (PK7), Plasmodium falciparum 3D7 (PF3D7_0213400) (UniProt Q7YTF7); test: inhibition of Plasmodium PK7 catalytic activity – biochemical, TCAMS antimalarial set, Kinase-Glo luminescence (AID 1159587); conditions: recombinant PfPK7, Kinase-Glo ATP depletion luminescence
# Sequence of Protein kinase 7 (PK7), Plasmodium falciparum 3D7 (PF3D7_0213400) (Q7YTF7 1-343): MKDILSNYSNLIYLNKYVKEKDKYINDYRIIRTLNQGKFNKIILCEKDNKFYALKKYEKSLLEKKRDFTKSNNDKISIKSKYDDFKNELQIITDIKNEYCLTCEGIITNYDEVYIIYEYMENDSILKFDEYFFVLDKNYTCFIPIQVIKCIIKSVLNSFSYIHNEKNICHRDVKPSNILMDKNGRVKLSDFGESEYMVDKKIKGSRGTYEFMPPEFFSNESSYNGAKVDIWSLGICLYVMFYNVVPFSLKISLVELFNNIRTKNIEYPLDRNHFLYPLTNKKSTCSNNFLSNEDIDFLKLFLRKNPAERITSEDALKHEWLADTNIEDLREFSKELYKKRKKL
# [7] = target: Calcium-dependent protein kinase 4 (Plasmodium falciparum (isolate 3D7)) (UniProt Q8IBS5); test: PfCDPK4 kinase inhibitors, biochemical, TCAMS library (AID 1159588; cut-off not given, nearly all actives have IC50 up to about 0.91 µM); conditions: recombinant PfCDPK4, Kinase-Glo ATP depletion luminescence
# Sequence of Calcium-dependent protein kinase 4 (Plasmodium falciparum (isolate 3D7)) (Q8IBS5 whole entry, looked up): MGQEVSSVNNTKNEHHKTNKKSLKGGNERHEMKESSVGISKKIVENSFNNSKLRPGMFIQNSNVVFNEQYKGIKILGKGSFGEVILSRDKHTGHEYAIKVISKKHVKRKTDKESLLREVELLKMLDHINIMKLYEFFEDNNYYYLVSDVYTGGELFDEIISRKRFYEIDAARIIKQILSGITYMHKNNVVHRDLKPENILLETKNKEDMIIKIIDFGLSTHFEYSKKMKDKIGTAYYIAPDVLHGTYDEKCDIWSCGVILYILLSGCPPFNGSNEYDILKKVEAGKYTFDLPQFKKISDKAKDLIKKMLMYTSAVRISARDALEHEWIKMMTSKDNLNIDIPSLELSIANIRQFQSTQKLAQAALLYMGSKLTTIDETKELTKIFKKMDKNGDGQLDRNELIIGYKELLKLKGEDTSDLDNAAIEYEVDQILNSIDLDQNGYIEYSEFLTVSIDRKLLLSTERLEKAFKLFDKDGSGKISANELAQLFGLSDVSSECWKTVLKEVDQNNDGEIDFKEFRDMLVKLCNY
# [8] = viability loss with induced miR-34 in A549 – imaging, A549 dox-inducible miR-34, nuclei and caspase counts, primary screen (AID 1347080;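 active = compounds whose cell count with miR-34 switched on is under 0.7 times the count with it off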); conditions: A549 miR-34 inducible, Hoechst nuclei count, 48 h
# [9] = blockers of cellular phospholipid synthesis – cell-based, LOPAC library, screen 4, primary screen (AID 1347384); conditions: animal cells, phospholipid biosynthesis inhibition screen; at 10 µM
# [10] = galactose survival enhancers in mitochondrial complex I cybrids – cell-based, galactose medium, ATP luminescence, primary screen (AID 1645843;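 active = z-score of at least 1.8 in each of two replicates, scored against plate mean and spread of sample wells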;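 also: positive z means more ATP and so rescue of galactose-driven cybrid death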); conditions: complex I mutant cybrid cells, 72 h, stronger effect = higher value
compound,measurement,setting,value
Cc1cccc(Nc2nc(NCCCCN)nc3cc[nH]c(=O)c23)c1,growth inhibition,[1],97% (active)
same,inhibition,[2],34% (inactive)
same,inhibition,[3],0% (inactive)
same,growth inhibition,[4],98% (active)
same,outcome,[5],inactive
same,outcome,[6],inactive
CN(C)Cc1cccc(-c2cc3c(-c4cnn(C)c4)c(Cl)cnc3[nH]2)c1,growth inhibition,[1],21% (inactive)
same,inhibition,[2],75% (active)
same,inhibition,[3],-5% (inactive)
same,growth inhibition,[4],96% (active)
same,outcome,[6],inactive
same,outcome,[7],inactive
CCn1c(-c2nonc2N)nc2c(-c3cccc(Cl)c3)ncc(OCCCNCCc3cnc[nH]3)c21,growth inhibition,[1],98% (active)
same,inhibition,[2],16% (inactive)
same,inhibition,[3],-3% (inactive)
same,growth inhibition,[4],101% (active)
same,outcome,[5],inactive
same,outcome,[6],inactive
CNC(=O)c1ccccc1Nc1nc(Nc2ccc(N3CCOCC3)cc2)ncc1Cl,growth inhibition,[1],97% (active)
same,inhibition,[2],75% (active)
same,inhibition,[3],-3% (inactive)
same,growth inhibition,[4],97% (active)
same,outcome,[6],inactive
same,outcome,[7],inactive
NS(=O)(=O)c1cccc(Nc2nccc(-c3c(-c4cccc(NC(=O)c5c(F)cccc5F)c4)nn4ccccc34)n2)c1,growth inhibition,[1],97% (active)
same,inhibition,[2],81% (active)
same,inhibition,[3],2% (inactive)
same,growth inhibition,[4],98% (active)
same,outcome,[5],inactive
same,outcome,[6],inactive
NC(=O)c1ccccc1Nc1nc(Nc2cccc(N3CCN(CCO)CC3)c2)ncc1Cl,growth inhibition,[1],98% (active)
same,inhibition,[2],93% (active)
same,inhibition,[3],1% (inactive)
same,growth inhibition,[4],95% (active)
same,outcome,[6],inactive
same,outcome,[7],inactive
NCCCNc1nc(Nc2cccc(C(N)=O)c2)c2c(=O)[nH]ccc2n1,growth inhibition,[1],49% (inactive)
same,inhibition,[2],9% (inactive)
same,inhibition,[3],-3% (inactive)
same,growth inhibition,[4],99% (active)
same,outcome,[5],inactive
same,outcome,[6],inactive
Cn1cc(-c2ccnc3[nH]c(-c4cccc(CNC5CCC(O)CC5)c4)cc23)cn1 (configuration not stated),growth inhibition,[1],82% (active)
same,inhibition,[2],48% (inactive)
same,inhibition,[3],2% (inactive)
same,growth inhibition,[4],95% (active)
same,outcome,[6],inactive
same,outcome,[7],inactive
CNC(=O)c1ccccc1Nc1nc(Nc2cccc(CS(C)(=O)=O)c2)ncc1C,growth inhibition,[1],95% (active)
same,inhibition,[2],74% (active)
same,inhibition,[3],-4% (inactive)
same,growth inhibition,[4],97% (active)
same,outcome,[6],inactive
same,outcome,[7],inactive
O=C(Nc1cccc(-c2nn3ccccc3c2-c2ccnc(Nc3cccc(-c4cnco4)c3)n2)c1)C1CCCCC1,growth inhibition,[1],99% (active)
same,inhibition,[2],71% (active)
same,inhibition,[3],-4% (inactive)
same,growth inhibition,[4],95% (active)
same,outcome,[5],inactive
same,outcome,[6],inactive
COc1ccc(Nc2ncc3c(-c4cccc(NC(=O)Cc5ccc(O)cc5)c4)c[nH]c3n2)cc1OC,growth inhibition,[1],99% (active)
same,inhibition,[2],48% (inactive)
same,inhibition,[3],-2% (inactive)
same,growth inhibition,[4],102% (active)
same,outcome,[6],inactive
same,outcome,[7],inactive
OC1CCC(Nc2ccc3ncc(-c4ccc(Cl)cc4)n3n2)CC1 (configuration not stated),growth inhibition,[1],98% (active)
same,inhibition,[2],57% (active)
same,inhibition,[3],0% (inactive)
same,growth inhibition,[4],97% (active)
same,outcome,[5],inactive
same,outcome,[7],inactive
Cc1cc(Nc2ncc(Cl)c(Nc3ccccc3C(N)=O)n2)n[nH]1,growth inhibition,[1],96% (active)
same,inhibition,[2],70% (active)
same,inhibition,[3],-1% (inactive)
same,growth inhibition,[4],98% (active)
same,outcome,[6],inactive
same,outcome,[7],inactive
CN1CCN(c2ccc(Nc3nccc(-c4cnn5ncccc45)n3)cc2Cl)CC1,growth inhibition,[1],92% (active)
same,inhibition,[2],65% (active)
same,inhibition,[3],0% (inactive)
same,growth inhibition,[4],95% (active)
same,outcome,[6],inactive
same,outcome,[7],inactive
CCn1c(-c2nonc2N)nc2c(-c3ccccc3)ncc(OCCCCNCCc3ncc[nH]3)c21,growth inhibition,[1],42% (inactive)
same,inhibition,[2],34% (inactive)
same,inhibition,[3],-1% (inactive)
same,growth inhibition,[4],92% (active)
same,outcome,[5],inactive
same,outcome,[6],inactive
NCCNS(=O)(=O)c1ccc(-c2ccnc3[nH]c(-c4ccncc4)cc23)cc1,growth inhibition,[1],95% (active)
same,inhibition,[2],-10% (inactive)
same,inhibition,[3],3% (inactive)
same,growth inhibition,[4],96% (active)
same,outcome,[6],inactive
same,outcome,[7],inactive
Cn1c(=O)c(-c2c(Cl)cccc2Cl)cc2cnc(Nc3ccc(N4CCOCC4)cc3)nc21,growth inhibition,[1],97% (active)
same,inhibition,[2],64% (active)
same,inhibition,[3],4% (inactive)
same,growth inhibition,[4],98% (active)
same,outcome,[6],inactive
same,outcome,[7],inactive
same,fold change,"[8]; stronger effect = lower value, cell number ratio, induced over uninduced",1.06 (inactive)
same,fold change,[8]; measured here: relative caspase fold change +Dox/-Dox,1.37
same,cell count,"[8]; measured here: total cells with miR-34 induction, stronger effect = lower value",814
same,cell count,[8]; measured here: total cells without miR-34 induction,768
same,outcome,[9],inactive
same,z-score,[10],-1.38 (inactive)
O=S1(=O)NCc2ccc(Nc3nccc(Nc4ccc5c(cnn5Cc5ccccc5)c4)n3)cc21,growth inhibition,[1],33% (inactive)
same,inhibition,[2],-8% (inactive)
same,inhibition,[3],-1% (inactive)
same,growth inhibition,[4],94% (active)
same,outcome,[6],inactive
same,outcome,[7],inactive
COc1ccc(Nc2ncc(C#N)c(Nc3ccccc3C(N)=O)n2)cc1N1CCN(C)CC1,growth inhibition,[1],97% (active)
same,inhibition,[2],56% (active)
same,inhibition,[3],-1% (inactive)
same,growth inhibition,[4],93% (active)
same,outcome,[6],inactive
same,outcome,[7],inactive
CCn1c(-c2nonc2N)nc2c(-c3cccc(NC(=O)Nc4cccc(C(F)(F)F)c4)c3)ncc(OCCCN)c21,growth inhibition,[1],70% (active)
same,inhibition,[2],21% (inactive)
same,inhibition,[3],2% (inactive)
same,growth inhibition,[4],95% (active)
same,outcome,[5],inactive
same,outcome,[6],inactive
O=c1[nH]ccc2nc(N[C@@H]3CCCNC3)nc(Nc3ccc(S(=O)(=O)N4CCOCC4)cc3)c12,growth inhibition,[1],99% (active)
same,inhibition,[2],13% (inactive)
same,inhibition,[3],0% (inactive)
same,growth inhibition,[4],96% (active)
same,outcome,[6],inactive
same,outcome,[7],inactive
